# According to paper PMC11062922 (Nature Chemical Biology, 2023):
# Read-outs that look alike come from different tables or passages of the source.
# Columns and labels:
# Set-up in all cases: species or system human, MV4-11 + K-562 + COLO205 + SK-N-BE2 + OVCAR-8
# [1] = tested on: ACVR1B; settings: read-out: apparent Kd, n = 1
# [2] = tested on: BRAF; settings: read-out: apparent Kd; compound concentrations: 100 nM and 1000 nM (sheet 'Samples'), CATDS: 0.43506507859715299; n = 1
# [3] = tested on: CDC42BPG; settings: read-out: apparent Kd; compound concentrations: 100 nM and 1000 nM (sheet 'Samples'), CATDS: 0.27820560825635698; n = 1
# [4] = tested on: CDC42; settings: read-out: apparent Kd; compound concentrations:100 nM and 1000 nM (sheet 'Samples'); n = 1
# [5] = tested on: CSNK1A1; settings: read-out: apparent Kd, n = 1
# [6] = tested on: CSNK1D; settings: read-out: apparent Kd, n = 1
# [7] = tested on: NQO2; settings: read-out: apparent Kd; compound concentrations:100 nM and 1000 nM (sheet 'Samples'); n = 1
# [8] = tested on: TGFBR1; settings: read-out: apparent Kd, n = 1
# [9] = tested on: ADCK3; settings: read-out: apparent Kd; compound concentrations:100 nM and 1000 nM (sheet 'Samples'); n = 1
# [10] = tested on: DDR1; settings: read-out: apparent Kd, n = 1
# [11] = tested on: MAPKAPK2; settings: read-out: apparent Kd, n = 1
# [12] = tested on: PKN3; settings: read-out: apparent Kd, n = 1
# [13] = tested on: RIPK2; settings: read-out: apparent Kd, n = 1
# [14] = tested on: SPR; settings: read-out: apparent Kd; compound concentrations:100 nM and 1000 nM (sheet 'Samples'); n = 1
# [15] = tested on: TESK2; settings: read-out: apparent Kd; compound concentrations:100 nM and 1000 nM (sheet 'Samples'); n = 1
# [16] = tested on: TGFBR2; settings: read-out: apparent Kd; compound concentrations:100 nM and 1000 nM (sheet 'Samples'); n = 1
# [17] = tested on: TTK; settings: read-out: apparent Kd; compound concentrations:100 nM and 1000 nM (sheet 'Samples'); n = 1
# [18] = tested on: ACVR1; settings: read-out: apparent Kd; compound concentrations: 100 nM and 1000 nM (sheet 'Samples'), CATDS: 2.5761015840506201E-2; n = 1
# [19] = tested on: CIT; settings: read-out: apparent Kd; compound concentrations: 100 nM and 1000 nM (sheet 'Samples'), CATDS: 4.5392232292010899E-2; n = 1
# [20] = tested on: CSNK1E; settings: read-out: apparent Kd; compound concentrations: 100 nM and 1000 nM (sheet 'Samples'), CATDS: 0.26273499221924201; n = 1
# [21] = tested on: DDR2; settings: read-out: apparent Kd; compound concentrations: 100 nM and 1000 nM (sheet 'Samples'), CATDS: 4.5410766330070199E-2; n = 1
# [22] = tested on: GAK; settings: read-out: apparent Kd; compound concentrations: 100 nM and 1000 nM (sheet 'Samples'), CATDS: 2.6841490369303E-2; n = 1
# [23] = tested on: JAK1; settings: read-out: apparent Kd; compound concentrations: 100 nM and 1000 nM (sheet 'Samples'), CATDS: 2.6628241709745499E-2; n = 1
# [24] = tested on: MAPK10; settings: read-out: apparent Kd; compound concentrations: 100 nM and 1000 nM (sheet 'Samples'), CATDS: 4.9321772364443003E-2; n = 1
# [25] = tested on: MAPK11; settings: read-out: apparent Kd; compound concentrations: 100 nM and 1000 nM (sheet 'Samples'), CATDS: 2.6556217045786298E-2; n = 1
# [26] = tested on: MAPK14; settings: read-out: apparent Kd; compound concentrations: 100 nM and 1000 nM (sheet 'Samples'), CATDS: 9.6245202156368906E-2; n = 1
# [27] = tested on: MAPK8; settings: read-out: apparent Kd; compound concentrations: 100 nM and 1000 nM (sheet 'Samples'), CATDS: 2.73704072863558E-2; n = 1
# [28] = tested on: MAPK9; settings: read-out: apparent Kd; compound concentrations: 100 nM and 1000 nM (sheet 'Samples'), CATDS: 5.3906209351099597E-2; n = 1
# [29] = tested on: MYLK3; settings: read-out: apparent Kd; compound concentrations: 100 nM and 1000 nM (sheet 'Samples'), CATDS: 2.9739343508474202E-2; n = 1
# [30] = tested on: NLK; settings: read-out: apparent Kd; compound concentrations: 100 nM and 1000 nM (sheet 'Samples'), CATDS: 4.6610928560784803E-2; n = 1
# [31] = tested on: PRKD2; settings: read-out: apparent Kd; compound concentrations: 100 nM and 1000 nM (sheet 'Samples'), CATDS: 2.85113335407263E-2; n = 1
# [32] = tested on: PRKD3; settings: read-out: apparent Kd; compound concentrations: 100 nM and 1000 nM (sheet 'Samples'), CATDS: 2.77377290368628E-2; n = 1
# [33] = tested on: RIPK3; settings: read-out: apparent Kd; compound concentrations: 100 nM and 1000 nM (sheet 'Samples'), CATDS: 2.3985776131164802E-2; n = 1
# [34] = tested on: TNIK; settings: read-out: apparent Kd; compound concentrations: 100 nM and 1000 nM (sheet 'Samples'), CATDS: 2.6108076869188701E-2; n = 1
# [35] = compound concentrations:100 nM and 1000 nM (sheet 'Samples')
smiles,measurement,setting,value
CN(C)CCOc1ccc(-c2cc(-c3ccc4c(c3)CCC4=NO)c(-c3ccncc3)o2)cc1.Cl [SB-682330-A],potency estimated from few doses,"[1]; compound concentrations: 100 nM and 1000 nM (sheet 'Samples'), CATDS: 0.32185082744978499",1130 nM
same,potency estimated from few doses,[2],644 nM
same,potency estimated from few doses,[3],1600 nM
CN(C(=O)c1ccc(-c2cc(-c3c[nH]nc3-c3ccccn3)ccn2)cc1)C1CCOCC1 [GW810083X],potency estimated from few doses,[1]; [35],788 nM
same,potency estimated from few doses,[4],1840 nM
same,potency estimated from few doses,[5]; [35],2390 nM
same,potency estimated from few doses,[6]; [35],1940 nM
same,potency estimated from few doses,[7],1200 nM
same,potency estimated from few doses,[8]; [35],198 nM
Cl.Cl.Oc1cc(-c2nc(-c3ccccc3)[nH]c2-c2ccncc2)ccc1Cl.Oc1cc(-c2nc(-c3ccccc3)[nH]c2-c2ccncc2)ccc1Cl [SB-386023-B],potency estimated from few doses,[1]; [35],968 nM
same,potency estimated from few doses,[9],373 nM
same,potency estimated from few doses,[10]; [35],1840 nM
same,potency estimated from few doses,[11]; [35],1700 nM
same,potency estimated from few doses,[12]; [35],1020 nM
same,potency estimated from few doses,[13]; [35],192 nM
same,potency estimated from few doses,[14],422 nM
same,potency estimated from few doses,[15],1470 nM
same,potency estimated from few doses,[16],2050 nM
same,potency estimated from few doses,[17],1600 nM
N#Cc1ccc(-c2cc(-c3c[nH]nc3-c3ccccn3)ccn2)cc1 [GW693028X],potency estimated from few doses,[1]; [35],872 nM
same,potency estimated from few doses,[9],671 nM
same,potency estimated from few doses,[7],773 nM
same,potency estimated from few doses,[8]; [35],263 nM
Nc1nccc(-c2c(-c3ccc(F)cc3)ncn2C2CCC(O)CC2)n1 (stereo not drawn) [SB-223133],potency estimated from few doses,"[1]; compound concentrations: 100 nM and 1000 nM (sheet 'Samples'), CATDS: 5.67589208103269E-2",74.5 nM
same,potency estimated from few doses,[18],1350 nM
same,potency estimated from few doses,[19],140 nM
same,potency estimated from few doses,"[5]; compound concentrations: 100 nM and 1000 nM (sheet 'Samples'), CATDS: 0.114009601510889",15 nM
same,potency estimated from few doses,"[6]; compound concentrations: 100 nM and 1000 nM (sheet 'Samples'), CATDS: 0.391959397884028",1.72 nM
same,potency estimated from few doses,[20],3.2 nM
same,potency estimated from few doses,"[10]; compound concentrations: 100 nM and 1000 nM (sheet 'Samples'), CATDS: 4.8095496683990102E-2",118 nM
same,potency estimated from few doses,[21],140 nM
same,potency estimated from few doses,[22],1070 nM
same,potency estimated from few doses,[23],1120 nM
same,potency estimated from few doses,[24],110 nM
same,potency estimated from few doses,[25],1140 nM
same,potency estimated from few doses,[26],21.4 nM
same,potency estimated from few doses,[27],969 nM
same,potency estimated from few doses,[28],85.6 nM
same,potency estimated from few doses,"[11]; compound concentrations: 100 nM and 1000 nM (sheet 'Samples'), CATDS: 8.8407398731798204E-2",25.8 nM
same,potency estimated from few doses,[29],653 nM
same,potency estimated from few doses,[30],129 nM
same,potency estimated from few doses,"[12]; compound concentrations: 100 nM and 1000 nM (sheet 'Samples'), CATDS: 2.84976438170014E-2",794 nM
same,potency estimated from few doses,[31],793 nM
same,potency estimated from few doses,[32],906 nM
same,potency estimated from few doses,"[13]; compound concentrations: 100 nM and 1000 nM (sheet 'Samples'), CATDS: 7.8449677339207394E-2",33.7 nM
same,potency estimated from few doses,[33],2140 nM
same,potency estimated from few doses,"[8]; compound concentrations: 100 nM and 1000 nM (sheet 'Samples'), CATDS: 3.9958881168014597E-2",210 nM
same,potency estimated from few doses,[34],1250 nM
